SKOV3 invasion = ovarian cancer metastasis inhibition, 3D TME model. SKOV3ip1-GFP adhesion/invasion on 3D omental model, fluorescence. Potency, µM (titrated, usually from 45.8 µM), for inactives: at the top dose activity change, negative = inhibition, hits mostly inhibitors. 46,000 tested, 0.1% active. AID 1963576;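 also: plate controls were DMSO wells for no effect and tomatine positive control wells for full effect; nearly all actives have a fitted effect of over 65% in size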
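A 3D layer of primary human omental fibroblasts, mesothelial cells, fibronectin and collagen I, grown 48 hr, received SKOV3ip1-GFP cells in serum-free medium plus compounds at 0.36-46 umol/L. After 2 hr RT and 16 hr 37 C, fixed adherent GFP cells were counted; normalized to DMSO and tomatine.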
p53null 32C kill = selectivity test: cytotoxicity in p53 null cells, permissive temperature. H1299-neo p53 null cells, ATP luminescence, 24 h, 32C. Potency, µM (titrated, usually from 46.1 µM), inactives show at the top dose activity change, negative = cytotoxicity, hits mostly cytotoxic. 55,000 tested, 0.62% active. AID 903;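 also: 0% = DMSO only and -100% = full killing by 100 µM tamoxifen; nearly all actives have a fitted effect of over 55% in size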
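AC50 values derive from Hill modelling of qHTS concentration-response data (up to 46 uM) in H1299-neo cells. Cells were treated 24 h at 32C following overnight attachment at 37C; viability was read as cellular ATP.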
p53null 39C kill = kills p53 null cells at the nonpermissive temperature; H1299 p53-null (neo) cells, 39C, ATPlite viability, 24 h; AID 904; Potency, µM (titrated, usually from 46.1 µM), for the others: at the highest dose activity, negative = cell killing, actives largely listed as cytotoxic; 55,000 tested, 0.97% active;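 also: 0% = DMSO only and -100% = full killing by 100 µM tamoxifen; nearly all actives have a fitted effect of over 50% in size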
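Concentration-response (up to 46 uM) was run for 24 h at the nonpermissive 39C on H1299-p53A138V or H1299-neo cells. ATP content was measured with ATPlite luminescence. AC50 values were Hill-modeled after normalizing between DMSO and 100 uM tamoxifen killing.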
FH mod = Identification of activators of human fumarate hydratase by quantitative high-throughput screening. Potency, µM (highest dose often 79.9 µM), without a hit: top-dose activity change, negative = inhibition, actives largely listed as inhibitors. Fumarate hydratase, mitochondrial (Homo sapiens), P07954. 54,000 tested, 0.22% active. AID 1347055, 2019. FH coupled MDH/diaphorase resazurin fluorescence, 15 min; also: the screen sought activators but most active calls are inhibition curves; nearly all actives have a fitted effect of over 45% in size
Target sequence (P07954 whole entry, looked up): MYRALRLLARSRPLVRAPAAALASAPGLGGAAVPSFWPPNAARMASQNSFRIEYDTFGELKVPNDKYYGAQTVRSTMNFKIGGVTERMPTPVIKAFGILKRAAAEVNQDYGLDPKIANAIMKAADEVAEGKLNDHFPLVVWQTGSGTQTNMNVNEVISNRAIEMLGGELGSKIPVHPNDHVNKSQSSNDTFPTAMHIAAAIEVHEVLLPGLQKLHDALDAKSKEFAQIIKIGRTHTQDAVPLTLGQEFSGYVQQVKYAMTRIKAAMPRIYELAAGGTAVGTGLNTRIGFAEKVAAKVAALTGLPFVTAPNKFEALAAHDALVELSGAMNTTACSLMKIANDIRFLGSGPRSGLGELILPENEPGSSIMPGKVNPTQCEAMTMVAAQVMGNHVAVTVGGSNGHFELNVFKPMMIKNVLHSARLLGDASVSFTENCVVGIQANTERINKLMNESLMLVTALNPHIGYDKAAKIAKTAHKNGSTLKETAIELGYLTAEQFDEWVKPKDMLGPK
NTMT1 inh = inhibitors of human N-terminal methyltransferase NTMT1 | Q9BV86 | NTMT1 MTase-Glo SAH luminescence, purified enzyme | Potency, µM (doses to about 114 µM), without a hit: at the highest dose activity change, negative = inhibition, usual class: inhibitors | 59,000 tested, 2.5% active | AID 1645870;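 also: plate controls were DMSO vehicle for no effect and no enzyme for full effect; nearly all actives have a fitted effect of over 65% in size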
Target sequence (Q9BV86 whole entry, looked up): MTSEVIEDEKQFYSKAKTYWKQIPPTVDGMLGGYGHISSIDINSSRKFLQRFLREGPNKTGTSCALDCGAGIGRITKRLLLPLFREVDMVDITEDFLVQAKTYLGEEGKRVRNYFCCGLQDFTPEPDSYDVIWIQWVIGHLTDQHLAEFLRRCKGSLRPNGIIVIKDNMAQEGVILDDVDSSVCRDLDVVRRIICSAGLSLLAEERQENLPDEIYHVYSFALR
* hit, by the source's call; i = inactive; ? = inconclusive; · = not tested or not shown; ! = not confirmed by another sample; [ ] = dose if it differs, or a comment. This excerpt belongs to a sample that is enriched for hits. Calls follow the shape of the dose curve; as a rule, active = well fitted curve in the direction sought with a large enough effect; inconclusive = small, poorly fitted or top-dose-only effect, or another doubt; inactive = no such curve, though single readings can be large; an effect the other way counts as inactive or inconclusive. Unless noted, % is scaled to controls: 0 for no effect and ±100 for the full control effect; potency is read from the fitted curve at half-maximal effect.

SMILES	SKOV3 invasion	p53null 32C kill	p53null 39C kill	FH mod	NTMT1 inh
CC(C)OCCCNc1ncnc2sc3c(c12)CCCC3	i	-3%	-8%	-5%	50µM*
CCOC(=O)c1cc(S(=O)(=O)NCc2ccc(F)cc2)[nH]n1	5%	-4%	-2%	-4%	?
Cc1ccc2nc(N3CCN(c4cccc(C(F)(F)F)c4)CC3)c3nnnn3c2c1	i	-11%	0%	·	·
c1ccc(-c2cnn3cc(-c4ccc(OCCN5CCOCC5)cc4)cnc23)cc1	·	·	·	-9%	4%
COCCCNC(=O)c1[nH]c2cc(OC)ccc2c1Sc1ccc(C)cc1	0%	-13%	16µM*	-30%	?
Cc1nc2c(C(=O)NCCc3ccc(Cl)cc3)c[nH]n2c(=O)c1Cc1ccc(Cl)cc1	i	?	20µM*	?	-5%
Cn1nnc2c(N3CCN(c4cccc(C(F)(F)F)c4)CC3)ncnc21	5%	1%	9%	6%	4%
C=C1[C@H]2[C@H](O[C@@H]3O[C@H](COC(=O)/C=C/c4cc(OC)c(O)c(OC)c4)[C@@H](O)[C@H](O)[C@H]3O)OC=C(C(=O)O)[C@H]2C[C@@H]1O	·	·	·	-3%[20.6 µM]	22%[12.6 µM]
CCNC(=O)c1ccc(NC(=O)N2CCCCc3ccccc32)cc1	13%	-3%	0%	7%	-1%
CCOc1ccc(NC(=O)c2ccc(-c3nc4ccccc4[nH]3)cc2)cc1Cl	·	·	·	·	14%
Cn1ncc(Cl)c1-c1cc(C(=O)N[C@H](CN)Cc2ccc(F)c(F)c2)oc1Cl	·	·	·	-14%	12%[57.5 µM]
Cc1ccccc1OCCCSc1nc2ccccc2[nH]1	·	·	14%	·	·
CCOC(=O)c1nn(-c2ccc(OC)cc2)c(=O)c2c(N)scc12	·	·	·	·	13µM*
CC(C)(NC(=O)Nc1ccccc1Cl)C(=O)N1CCC(C(=O)O)CC1	·	·	·	·	12%
O=C(CN1C(=O)N/C(=C\c2cccn2-c2cccc(C(=O)O)c2)C1=O)Nc1ccccc1F	·	·	·	·	-4%[57.5 µM]
Cn1ncnc1[C@H]1c2n[nH]c(=O)c3cc(F)cc(c23)N[C@@H]1c1ccc(F)cc1	·	·	·	2%[53.3 µM]	-14%
CNc1oc(-c2ccc3c(c2)OCCO3)nc1C#N	·	·	·	·	-10%[57.5 µM]
Nc1ncnc2c1ncn2[C@H]1O[C@@H](C(=O)N2CCN(CC(=O)Nc3cccc4c3CNC4=O)CC2)[C@H](O)[C@@H]1O	·	·	·	-1%	-1%[57.5 µM]
CC(C)(Nc1nc(-c2ccccc2C(F)(F)F)nc2ccccc12)c1ccc(-c2cccc(C(F)(F)F)c2)cc1	·	·	·	·	0%
Cc1ccc(-c2nc3ccccc3s2)cc1NC(=O)c1ccc(-c2cccc(Cl)c2)o1	·	·	·	·	6%
Cc1cc(Nc2cccc(Cl)c2)nc2ccc(NC(=O)c3cncc(Br)c3)cc12	i	-18%	20µM*	-25%	11%
Clc1ccc(CSc2nc3ncc(Br)cc3[nH]2)cc1	·	·	·	·	-5%[57.5 µM]
NC(=O)c1nc(Nc2ccccc2)sc1NC(=O)c1c(F)cccc1F	8%	-2%	8%	5%	-6%
CC(Cc1ccc(O)c(O)c1)(NN)C(=O)O (centres undefined)	2%	·	·	-12%[53.3 µM]	14µM*!
CSc1cccc(-n2nnc(-c3nsc(NC(=O)c4cccs4)n3)c2C)c1	-3%	-6%	?	-33%	9%
SMILES	SKOV3 invasion	p53null 32C kill	p53null 39C kill	FH mod	NTMT1 inh
Cc1ccc(NC(=O)c2sc3ccccc3c2Cl)cc1	9%	?	?	10%	6%
CC(=O)NC1=C(NC2CCS(=O)(=O)C2)C(=O)c2ccccc2C1=O (centres undefined)	·	11µM*	?	·	·
CC1(C)OCCn2c1nc1c(N3CCOCC3)nc(-c3cnc(N)nc3)nc12	·	·	·	·	13%
CN1CCc2cccc3c2C1Cc1ccc(O)c(O)c1-3 (centres undefined)	·	·	·	14µM*	·
COc1cc(N2CCOCC2)ccc1Nc1ncc(F)c(Nc2ccccc2NS(C)(=O)=O)n1	·	·	·	-1%	9%[57.5 µM]
CCc1ccc(CNc2ncc(-c3cccc(OC)c3)n2C)cc1	5.6µM*	-19%	-21%	-9%	1%
COc1ccc(S(=O)(=O)N(CCc2ccccc2)CC(=O)Nc2cc(Cl)ccc2C)cc1	-3%	1%	10%	-16%	4µM*
CNC(=O)O[C@H]1COc2ccc(N3CCN(C4COC4)CC3)cc2[C@@H]1NC(=O)c1ccc(F)cc1	·	·	·	-10%	1%[57.5 µM]
CCCc1cc(C(=O)N[C@H](Cc2ccc(-c3cccc(OC(F)(F)F)c3)nc2)C(=O)N[C@@H]2CCNC2)sc1C	·	·	·	·	56µM*
CC(=O)Nc1sc2c(c1-c1ccccc1)CCN(C(=O)OC(C)(C)C)C2	·	·	·	·	-12%
Cc1ccc2nc(-c3sc4nc(C)ccc4c3N)[nH]c2c1	·	11µM*	10µM*	·	·
COc1cccc(CNC(=O)Nc2nc(-c3ccncc3)cs2)c1	·	·	·	-2%	-9%[57.5 µM]
COc1ccc2c(c1)[C@]1(C[C@H]1c1ccc3c(/C=C/c4ccc(CN5C[C@@H](C)O[C@@H](C)C5)cc4)n[nH]c3c1)C(=O)N2	·	·	·	·	2%
Cc1ccc(C2C=C(c3ccccc3)Nc3nc(NS(=O)(=O)c4ccccc4)nn32)cc1 (centres undefined)	i	0%	1%	-6%	10%
Cc1ccccc1C(=O)Nc1ccc2nc(Nc3cccc(C(F)(F)F)c3)cc(C)c2c1	i	15%	-21%	-28%	-11%
O=C(CCl)Nc1cccc(NC2=NS(=O)(=O)c3ccccc32)c1	·	·	·	3%	4%[57.5 µM]
CCCN(CCC)CCNC(=O)c1cc2c(-c3ccccc3F)nn(C)c2s1	-20%	5%	-16%	2%	-18%
CCOC(=O)Nc1ccc(NCc2ccc(F)cc2)nc1N	-22%	·	·	13µM*!	?
Cc1cc(Br)ccc1NC(=O)CN1C(=O)c2cccnc2Sc2ccccc21	-6%	-2%	-9%	4%	79µM*
COc1cc(-c2nc3ccc(C)cn3c2Nc2ccc(Cl)cc2)ccc1O	i	10%	20µM*	?	?
CCCN(CCC)CCCNC(=O)c1cc2c(=O)n(C)c3ccccc3c2s1	-20%	-5%	-17%	?	50µM*
O=C(c1cnc(N2CCOCC2)c2ccccc12)N1CCN(c2ccccc2)CC1	6%	-3%	13µM*	4%	-4%
COc1ccc(Nc2c3c(nc4ccc(NC(=O)c5cc(Cl)ccc5OC)cc24)CCCC3)cc1OC	?	6.3µM*	5µM*	-4%	?
N#CC1=C2SCN(C3CCCCC3)CN2C(=O)CC1c1ccc(Cl)cc1 (centres undefined)	2%	-1%	-13%	-27%	25µM*
Cc1ccc(C)c(NC(=O)Cn2cc(C(=O)c3ccco3)c3ccccc32)c1	1%	-12%	?	-2%	-22%

Source: PubChem BioAssay
